Compound activity: PubChem, National Center for Advancing Translational Sciences (NCATS)
Shown are actives, neighbours in structure and some others; about 9.2% of the full set was active somewhere.
SMN2 splice enh: enhancers of SMN2 splice variant expression; HEK293 SMN2-luciferase splicing reporter, luminescence, 30-36 h; Potency, µM (series often up to 46.1 µM), without a hit: top-dose activity change, positive = activation, actives largely listed as activators; 2.8% of 210,000 active; AID 1458; further: % of control where 0% means no effect; nearly all actives have a fitted effect of over 55% in size
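HEK293 cells carry an SMN2 minigene-luciferase reporter in which exon 7 inclusion puts luciferase in frame. Cells were seeded at 2000 cells/well, attached for 10-12 hours, then exposed to compounds for 30-36 hours at 37C before ONE-Glo luminescence.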
Rab9 prom act: activates the Rab9 promoter; Huh7 Rab9 promoter-luciferase reporter, luminescence, 24 h; Potency, µM (top dose mostly 9.22 µM), for inactives: at the top dose activation, negative = inhibition, actives largely listed as activators; 2.8% of 320,000 active; AID 485297; further: % of control where 0% means no effect; nearly all actives have a fitted effect of over 60% in size
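Steps: seed 1500 Huh7 Rab9-luc cells per well, rest 2 h at 37 °C; add compound in DMSO; incubate 24 h; add luciferase reagent, 10 min ambient; read luminescence.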
NPC1 promoter act: NPC1 promoter activation; 2.4% of 320,000 active; Huh7 NPC1 promoter luciferase reporter, 24 h; AID 485313; Potency, µM (series often up to 9.22 µM), without a hit: at the highest dose activation, usual class: activators; further: % of control where 0% means no effect; nearly all actives have a fitted effect of over 60% in size
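Stably transfected Huh7 (NPC1 promoter→luciferase), 1500 cells/well in Opti-MEM + 10% FBS, 2 h settle, then compound 24 h at 37 °C. Luminescence after 10 min with Amplite reagent.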
ELG1 genotoxic: induces genotoxicity in HEK293T cells with luciferase-tagged ELG1 | HEK293T ELG1-luciferase reporter, luminescence, 16 h | Potency, µM (doses to about 46 µM), for inactives: at the top dose activity change, positive = activation, most hits filed as activators | 1.3% of 330,000 active; further: % of control where 0% means no effect; nearly all actives have a fitted effect of over 60% in size
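Quantitative HTS format in 1536-well plates. HEK293T ELG1-luciferase reporter cells receive test compound and are incubated 16 hr at 37 °C, 5% CO2; ONE-Glo added, 30 min room temperature, then luminescence read.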
ELG1 repair inh: ELG1-dependent DNA repair inhibition; HEK293T ELG1-luciferase reporter, luminescence, 16 h; DNA damage induced by 5-fluorouridine; 2.3% of 330,000 active; Potency, µM (series often up to 46.1 µM), inactives show at the top dose activity change, negative = inhibition, most hits filed as inhibitors; AID 504467; further: on the % scale 0 is the no-effect control and ±100 the full control effect; nearly all actives have a fitted effect of over 55% in size
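Step one: seed 2,000 cells per well. Step two: pin-transfer compound or DMSO alongside 5-fluorouridine. Step three: incubate 16 hr, 37 °C, 5% CO2. Step four: add ONE-Glo, wait 30 min, read luminescence.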
FLuc counter: counter-screen for miR-21 project: firefly luciferase inhibitors or activators; purified FLuc, Km substrates, luminescence inhibition; Potency, µM (highest dose often 57.5 µM), for the others: top-dose activity change, negative = inhibition, hits mostly inhibitors; 6.9% of 360,000 active; AID 588342;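 further: plate controls were vehicle for no effect and reference inhibitor for full effect; nearly all actives have a fitted effect of over 55% in size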
Target sequence (P08659 whole entry, looked up): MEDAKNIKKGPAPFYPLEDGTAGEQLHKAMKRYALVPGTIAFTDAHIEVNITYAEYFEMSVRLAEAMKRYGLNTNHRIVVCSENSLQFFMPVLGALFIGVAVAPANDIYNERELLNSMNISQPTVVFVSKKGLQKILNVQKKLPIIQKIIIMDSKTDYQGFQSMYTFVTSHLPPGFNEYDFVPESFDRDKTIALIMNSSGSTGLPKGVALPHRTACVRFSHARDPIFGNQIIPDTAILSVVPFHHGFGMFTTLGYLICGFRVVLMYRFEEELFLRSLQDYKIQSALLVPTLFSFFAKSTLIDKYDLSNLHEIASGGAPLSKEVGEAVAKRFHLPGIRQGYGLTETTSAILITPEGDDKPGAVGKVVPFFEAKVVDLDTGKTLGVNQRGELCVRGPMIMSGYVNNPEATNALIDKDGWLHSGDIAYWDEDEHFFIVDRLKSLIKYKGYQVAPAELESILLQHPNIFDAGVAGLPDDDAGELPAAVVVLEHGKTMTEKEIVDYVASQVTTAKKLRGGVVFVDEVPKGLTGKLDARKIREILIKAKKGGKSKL
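Purified P. pyralis luciferase, 10 nM final, with Km-level 10 uM D-luciferin and 10 uM ATP in 50 mM Tris acetate pH 7.5, 10 mM Mg acetate, 0.01% Tween-20, 0.05% BSA; 6-point qHTS titration about 60 µM downward; luminescence read.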
The depositor's hits bear a star; ? = inconclusive; · = no result given. The call rests on the fitted dose curve; in most records, active means well fitted curve in the direction sought with a large enough effect; inconclusive means small, poorly fitted or top-dose-only effect, or another doubt; inactive means no such curve, though single readings can be large; an effect the other way counts as inactive or inconclusive. Potency means the concentration at half of the fitted maximal effect.

SMILES	SMN2 splice enh	Rab9 prom act	NPC1 promoter act	ELG1 genotoxic	ELG1 repair inh	FLuc counter
CCN(CC)S(=O)(=O)c1ccc(N2CCOCC2)c(NC(=O)COc2ccccc2C#N)c1	5%	22%	0%	-11%	9.2µM*	-4%
O=C(Nc1ccc(Br)cc1)c1cnccn1	22%	3.5µM*	?	?	?	?
CC(=O)Nc1ccccc1NC(=O)C/C(C)=N/NC(=O)Cc1cccc2ccccc12	·	0%	-2%	1%	0%	-2%
Cc1ccc(C)c(OC(=O)c2cccnc2Cl)c1C	·	1%	0%	6%	?	-17%
COc1ccc2nc(/C=N/NC(=O)CCNC(=O)OC(C)(C)C)ccc2c1	·	?	?	8%	?	13µM*
Cc1nc(-c2cccc(NC(=O)Cc3ccccc3)c2)cs1	3%	4%	-2%	-1%	?	?
Cc1ccc(C)c(N2CCN(S(=O)(=O)c3c(C(=O)N4CCC(C)CC4)c(C)n(C)c3C)CC2)c1	·	·	·	·	·	4%
CSc1ccccc1NC(=O)c1cnc2scc(C)n2c1=O	?	22%	0%	18µM*	?	?
Nc1ncnc(N)c1N=Nc1ccccc1	·	0%	20%	-14%	-1%	-6%
COc1ccc2nc(-c3ccccc3)cc(C(=O)OCC(=O)N3CC(C)OC(C)C3)c2c1 (stereo not given)	·	-5%	-10%	-6%	?	19µM*
O=C(NCc1cccc(Cl)c1)c1ccc(N2CC3CC(C2)c2cccc(=O)n2C3)c(NC(=O)c2cccnc2)c1 (stereo not given)	·	2%	1%	4%	9%	0%
CCc1ccc(/C=C2/SC(=S)N(CCC(=O)Nc3cccnc3)C2=O)cc1	·	-9%	-1%	17%	-4%	0.85µM*
O=C(Oc1ccc(C(=S)N2CCOCC2)cc1)c1ccccc1F	·	6%	-3%	5%	16%	?
Cc1ccc(-c2cc3c(n2-c2ccc(F)cc2)CC(C)(C)CC3=O)cc1	-3%	·	·	·	·	-4%
O=C(NCCc1ccc(F)cc1)Nc1ccccc1Cl	·	11%	0%	-6%	20%	-10%
Cc1cc(NC(=O)c2ccccc2)ncc1NC(=O)c1cccs1	11µM*	4µM*	3.5µM*	?	?	15µM*
O=C(Nc1ccccc1)c1ccc(CSc2ccccn2)cc1	22µM*	1.6µM*	1.3µM*	?	?	2.1µM*
O=C(Nc1ccc2oc(-c3ccccc3)nc2c1)c1ccccc1F	13µM*	2.5µM*	?	19%	?	?
COc1cccc(-c2nn(-c3ccccc3)cc2C(=O)OCC(=O)Nc2ncc(Cl)cc2Cl)c1	·	-1%	0%	-1%	21µM*	?
Cc1csc(NC(=O)c2ccc(C)c([N+](=O)[O-])c2)n1	3.5µM*	1.1µM*	2µM*	?	?	1.1µM*
Cc1ccc(OCC(=O)Nc2ccc3c(c2)OCO3)c([N+](=O)[O-])n1	20µM*	?	?	?	?	6µM*
O=C(O)c1cccc(-c2ccc(/C=N/Nc3nn[nH]n3)o2)c1	19%	23%	10%	3%	?	?
Cc1c(OCC(=O)C(C)(C)C)ccc2c(-c3ccccc3)cc(=O)oc12	·	-5%	0%	-11%	?	5%
C/C(=N\OCc1nc2ccccc2c(=O)n1/N=C/c1cc([N+](=O)[O-])ccc1O)c1ccccc1	·	13%	16%	17%	?	24µM*
COc1ccc(CNS(=O)(=O)c2ccc(F)c(C(=O)Nc3ccccc3OC)c2)cc1	-29%	-4%	0%	7%	?	0%
O=C(c1cc(-c2ccc(Br)cc2)on1)N1CCOCC1	·	0.32µM*	0.32µM*	3.7µM*	?	1.9µM*
